The source of these data is PMC7862700, “An all-to-all approach to the identification of sequence-specific readers for epigenetic DNA modifications on cytosine”.

What all share (test): DAPPL (digital affinity profiling via proximity ligation, sequencing); 10 mM Tris-HCl pH 7.5, 50 mM NaCl, 1 mM DTT, 4% glycerol, room temperature, 30 min; GST-TFs on glutathione beads, 16-mer random dsDNA library, 0.1% formaldehyde crosslink after washing; high values mean tight binding
Conditions in all cases: protein: recombinant; tags: N-terminal GST; dsDNA, one strand shown

One assay addresses T1, FLI1 (Homo sapiens, UniProt Q01543 1-452).
T1 sequence: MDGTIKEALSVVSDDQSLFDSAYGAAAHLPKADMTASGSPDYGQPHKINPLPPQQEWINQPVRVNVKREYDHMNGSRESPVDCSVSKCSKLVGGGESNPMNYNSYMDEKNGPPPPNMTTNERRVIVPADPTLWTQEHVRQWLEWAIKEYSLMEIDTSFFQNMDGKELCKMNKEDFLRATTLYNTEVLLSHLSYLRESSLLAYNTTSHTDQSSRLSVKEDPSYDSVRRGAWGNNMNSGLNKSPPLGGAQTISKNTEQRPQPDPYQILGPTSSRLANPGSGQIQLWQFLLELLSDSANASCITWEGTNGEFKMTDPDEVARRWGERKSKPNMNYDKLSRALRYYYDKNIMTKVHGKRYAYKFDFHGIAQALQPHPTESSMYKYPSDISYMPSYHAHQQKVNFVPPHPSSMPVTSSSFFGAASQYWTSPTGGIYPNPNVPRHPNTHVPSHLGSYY
A digest of the protocol: (§1)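 Beads coated with glutathione captured GST-fused human transcription factors that had been expressed in yeast, and the factors were then given DNA barcodes and pooled with a tag-only sample. The pools were incubated with 200 nmole of a random double-stranded 16-mer DNA library in Tris/NaCl/DTT/glycerol buffer for 30 min at room temperature, washed, crosslinked with 0.1% formaldehyde and proximity-ligated with BsaI/T4 ligase at 37 °C for 1 h. PCR amplification and Illumina NextSeq500 sequencing came last. Binding signal is each hexamer's read frequency for a factor divided by its frequency for the tag-only sample.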

The next assay deals with T2, ELK1 (Homo sapiens, UniProt P19419 1-428).
T2 sequence: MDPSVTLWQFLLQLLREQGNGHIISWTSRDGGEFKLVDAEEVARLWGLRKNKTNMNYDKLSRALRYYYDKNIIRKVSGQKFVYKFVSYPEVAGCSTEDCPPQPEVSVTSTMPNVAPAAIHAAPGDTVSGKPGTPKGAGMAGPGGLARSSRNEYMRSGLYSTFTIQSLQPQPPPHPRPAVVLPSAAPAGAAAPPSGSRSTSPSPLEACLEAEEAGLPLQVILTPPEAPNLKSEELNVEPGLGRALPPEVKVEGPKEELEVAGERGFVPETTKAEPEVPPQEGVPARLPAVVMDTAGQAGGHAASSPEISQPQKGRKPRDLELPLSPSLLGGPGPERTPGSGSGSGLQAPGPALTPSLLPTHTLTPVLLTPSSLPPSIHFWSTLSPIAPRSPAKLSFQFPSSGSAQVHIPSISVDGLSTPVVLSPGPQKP
Summed up:
as §1

Another assay deals with T3, GABPA (Homo sapiens, UniProt Q06546 1-454).
T3 sequence: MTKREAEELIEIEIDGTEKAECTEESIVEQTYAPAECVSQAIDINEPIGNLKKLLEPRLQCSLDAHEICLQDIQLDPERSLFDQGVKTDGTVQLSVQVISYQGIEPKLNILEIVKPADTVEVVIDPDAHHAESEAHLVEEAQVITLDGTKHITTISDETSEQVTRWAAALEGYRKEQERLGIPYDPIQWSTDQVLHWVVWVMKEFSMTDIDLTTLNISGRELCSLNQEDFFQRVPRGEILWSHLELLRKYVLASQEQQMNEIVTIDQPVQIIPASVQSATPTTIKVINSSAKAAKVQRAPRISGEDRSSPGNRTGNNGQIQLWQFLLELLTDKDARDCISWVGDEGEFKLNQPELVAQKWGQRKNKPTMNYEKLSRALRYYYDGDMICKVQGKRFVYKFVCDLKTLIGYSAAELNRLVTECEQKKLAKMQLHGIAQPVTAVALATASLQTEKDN
A digest of the protocol: as §1

The target of a further assay is T4, ERG (Homo sapiens, UniProt P11308 1-479).
T4 sequence: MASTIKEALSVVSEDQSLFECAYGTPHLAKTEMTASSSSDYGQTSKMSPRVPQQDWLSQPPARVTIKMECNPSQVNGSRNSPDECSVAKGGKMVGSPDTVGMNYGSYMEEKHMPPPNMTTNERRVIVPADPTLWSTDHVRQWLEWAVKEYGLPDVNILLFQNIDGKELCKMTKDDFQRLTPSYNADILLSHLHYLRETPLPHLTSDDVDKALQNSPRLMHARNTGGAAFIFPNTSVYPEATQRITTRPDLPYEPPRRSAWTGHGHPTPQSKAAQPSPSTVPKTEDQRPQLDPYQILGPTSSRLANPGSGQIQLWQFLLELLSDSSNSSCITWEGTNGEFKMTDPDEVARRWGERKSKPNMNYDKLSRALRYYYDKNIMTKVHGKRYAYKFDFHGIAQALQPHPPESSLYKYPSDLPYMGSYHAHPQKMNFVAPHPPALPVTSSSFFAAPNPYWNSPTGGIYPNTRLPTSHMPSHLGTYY
A digest of the protocol:
as §1

Another assay has as its target ELF1 (Homo sapiens, UniProt P32519 1-619). A digest of the protocol:
as §1

A further assay addresses T5, EHF (Homo sapiens, UniProt Q9NZC4 1-300).
T5 sequence: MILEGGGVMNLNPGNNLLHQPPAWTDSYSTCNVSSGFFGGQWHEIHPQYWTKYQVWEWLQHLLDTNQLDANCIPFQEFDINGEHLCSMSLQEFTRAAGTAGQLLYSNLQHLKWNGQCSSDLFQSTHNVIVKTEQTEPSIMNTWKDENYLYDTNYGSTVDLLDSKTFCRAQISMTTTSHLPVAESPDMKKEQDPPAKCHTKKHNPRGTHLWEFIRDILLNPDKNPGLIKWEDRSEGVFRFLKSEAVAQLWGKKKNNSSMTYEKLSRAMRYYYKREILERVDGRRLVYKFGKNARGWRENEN
A digest of the protocol: as §1

The target of the next assay is SPI1 (Homo sapiens, UniProt P17947 1-270). A digest of the protocol: as §1
The target in the next assay is SPIB (Homo sapiens, UniProt Q01892 1-262). A digest of the protocol: as §1
Chain of SPIB (Q01892 whole entry): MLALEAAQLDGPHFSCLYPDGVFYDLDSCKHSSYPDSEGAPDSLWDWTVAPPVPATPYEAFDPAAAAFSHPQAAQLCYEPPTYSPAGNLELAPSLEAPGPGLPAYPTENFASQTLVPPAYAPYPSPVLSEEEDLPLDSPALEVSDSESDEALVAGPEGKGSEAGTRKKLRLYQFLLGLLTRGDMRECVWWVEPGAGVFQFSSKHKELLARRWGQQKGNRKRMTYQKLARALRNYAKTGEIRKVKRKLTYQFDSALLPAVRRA
A further assay concerns the target T6, ELK3 (Homo sapiens, UniProt P41970 1-407).
T6 sequence: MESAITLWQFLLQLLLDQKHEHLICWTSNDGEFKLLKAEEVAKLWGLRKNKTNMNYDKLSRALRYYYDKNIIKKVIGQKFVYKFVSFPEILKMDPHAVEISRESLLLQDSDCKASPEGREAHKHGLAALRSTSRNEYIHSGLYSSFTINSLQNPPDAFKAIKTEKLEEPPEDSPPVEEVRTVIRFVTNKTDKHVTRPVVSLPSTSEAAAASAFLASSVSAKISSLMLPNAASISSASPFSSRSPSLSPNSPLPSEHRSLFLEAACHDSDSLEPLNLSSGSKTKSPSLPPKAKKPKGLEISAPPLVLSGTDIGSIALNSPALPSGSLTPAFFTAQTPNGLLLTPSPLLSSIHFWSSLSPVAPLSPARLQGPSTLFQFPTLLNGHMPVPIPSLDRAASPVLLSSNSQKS
A digest of the protocol:
as §1

Chain of ELF1 (P32519 whole entry): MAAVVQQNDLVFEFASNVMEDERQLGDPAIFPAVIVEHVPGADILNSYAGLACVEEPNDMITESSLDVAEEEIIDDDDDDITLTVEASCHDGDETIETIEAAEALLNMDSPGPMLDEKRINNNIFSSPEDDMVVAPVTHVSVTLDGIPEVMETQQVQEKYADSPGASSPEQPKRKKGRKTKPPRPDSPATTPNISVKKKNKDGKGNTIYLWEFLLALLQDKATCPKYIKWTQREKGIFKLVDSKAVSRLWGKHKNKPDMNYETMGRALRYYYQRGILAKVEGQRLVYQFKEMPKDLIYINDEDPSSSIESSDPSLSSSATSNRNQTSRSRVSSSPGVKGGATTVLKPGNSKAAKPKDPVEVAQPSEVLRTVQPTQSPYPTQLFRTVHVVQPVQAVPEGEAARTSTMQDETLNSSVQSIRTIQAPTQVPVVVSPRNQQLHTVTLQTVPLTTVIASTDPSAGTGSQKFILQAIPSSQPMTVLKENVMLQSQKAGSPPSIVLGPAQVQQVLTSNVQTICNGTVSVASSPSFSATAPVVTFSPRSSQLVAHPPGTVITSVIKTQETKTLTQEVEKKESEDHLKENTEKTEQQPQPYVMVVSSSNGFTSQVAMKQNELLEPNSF

As to GGCTCC, the binding signal was 1.33 fold enrichment (6-mer frequency, TF over GST control) in the assay with FLI1; 1.29 fold enrichment (6-mer frequency, TF over GST control) with ELK1; 1.44 fold enrichment (6-mer frequency, TF over GST control) with GABPA; 1.35 fold enrichment (6-mer frequency, TF over GST control) with ERG; 1.3 fold enrichment (6-mer frequency, TF over GST control) in the assay with ELF1; 1.31 fold enrichment (6-mer frequency, TF over GST control) with EHF. Also, the binding signal in the assay with SPI1 was 1.22 fold enrichment (6-mer frequency, TF over GST control); in the assay with SPIB, 1.39 fold enrichment (6-mer frequency, TF over GST control); with ELK3 it was 1.27 fold enrichment (6-mer frequency, TF over GST control).
For the sequence ACTTAT, the binding signal with FLI1 was 1.4 fold enrichment (6-mer frequency, TF over GST control); with ELK1, 1.4 fold enrichment (6-mer frequency, TF over GST control); with GABPA, 1.47 fold enrichment (6-mer frequency, TF over GST control); in the assay with ERG, 1.37 fold enrichment (6-mer frequency, TF over GST control); in the assay with ELF1, 1.46 fold enrichment (6-mer frequency, TF over GST control); in the assay with EHF, 1.41 fold enrichment (6-mer frequency, TF over GST control). The binding signal with SPI1 was 1.39 fold enrichment (6-mer frequency, TF over GST control); with SPIB it was 1.38 fold enrichment (6-mer frequency, TF over GST control); with ELK3, 1.5 fold enrichment (6-mer frequency, TF over GST control).
In the case of TCACGT, the binding signal in the assay with FLI1 was 1.28 fold enrichment (6-mer frequency, TF over GST control); with ELK1, 1.3 fold enrichment (6-mer frequency, TF over GST control); with GABPA, 1.31 fold enrichment (6-mer frequency, TF over GST control); with ERG, 1.29 fold enrichment (6-mer frequency, TF over GST control); in the assay with ELF1 it was 1.17 fold enrichment (6-mer frequency, TF over GST control); with EHF, 1.14 fold enrichment (6-mer frequency, TF over GST control). Moreover, the binding signal with SPI1 was 1.24 fold enrichment (6-mer frequency, TF over GST control); with SPIB, 1.18 fold enrichment (6-mer frequency, TF over GST control); in the assay with ELK3, 1.16 fold enrichment (6-mer frequency, TF over GST control).
Consider CTATTC, for which the binding signal in the assay with FLI1 was 1.33 fold enrichment (6-mer frequency, TF over GST control); with ELK1, 1.34 fold enrichment (6-mer frequency, TF over GST control); with GABPA, 1.34 fold enrichment (6-mer frequency, TF over GST control); in the assay with ERG it was 1.35 fold enrichment (6-mer frequency, TF over GST control); with ELF1, 1.42 fold enrichment (6-mer frequency, TF over GST control); in the assay with EHF it was 1.42 fold enrichment (6-mer frequency, TF over GST control). Also, the binding signal in the assay with SPI1 was 1.29 fold enrichment (6-mer frequency, TF over GST control); with SPIB, 1.23 fold enrichment (6-mer frequency, TF over GST control); with ELK3, 1.13 fold enrichment (6-mer frequency, TF over GST control).
As to TAACGC, the binding signal is 1.12 fold enrichment (6-mer frequency, TF over GST control) with FLI1; 1.2 fold enrichment (6-mer frequency, TF over GST control) in the assay with ELK1; 1.21 fold enrichment (6-mer frequency, TF over GST control) with GABPA; 1.17 fold enrichment (6-mer frequency, TF over GST control) with ERG; 1.27 fold enrichment (6-mer frequency, TF over GST control) with ELF1; 1.16 fold enrichment (6-mer frequency, TF over GST control) with EHF. In addition, the binding signal was 1.17 fold enrichment (6-mer frequency, TF over GST control) in the assay with SPI1; 1.13 fold enrichment (6-mer frequency, TF over GST control) with SPIB; 1.23 fold enrichment (6-mer frequency, TF over GST control) with ELK3.
Regarding TTGACA, the binding signal with FLI1 is 1.38 fold enrichment (6-mer frequency, TF over GST control); in the assay with ELK1 it was 1.37 fold enrichment (6-mer frequency, TF over GST control); with GABPA, 1.44 fold enrichment (6-mer frequency, TF over GST control); with ERG it was 1.34 fold enrichment (6-mer frequency, TF over GST control); with ELF1 it was 1.37 fold enrichment (6-mer frequency, TF over GST control); with EHF, 1.29 fold enrichment (6-mer frequency, TF over GST control). Further, the binding signal in the assay with SPI1 was 1.25 fold enrichment (6-mer frequency, TF over GST control); in the assay with SPIB, 1.28 fold enrichment (6-mer frequency, TF over GST control); with ELK3 it was 1.28 fold enrichment (6-mer frequency, TF over GST control).
In the case of AAATTT, the binding signal was 1.31 fold enrichment (6-mer frequency, TF over GST control) with FLI1; 1.31 fold enrichment (6-mer frequency, TF over GST control) with ELK1; 1.26 fold enrichment (6-mer frequency, TF over GST control) in the assay with GABPA; 1.3 fold enrichment (6-mer frequency, TF over GST control) with ERG; 1.25 fold enrichment (6-mer frequency, TF over GST control) with ELF1; 1.33 fold enrichment (6-mer frequency, TF over GST control) in the assay with EHF. Further, the binding signal in the assay with SPI1 is 1.22 fold enrichment (6-mer frequency, TF over GST control); in the assay with SPIB, 1.45 fold enrichment (6-mer frequency, TF over GST control); with ELK3, 1.28 fold enrichment (6-mer frequency, TF over GST control).
For the sequence CCCTAC, the binding signal with FLI1 is 1.5 fold enrichment (6-mer frequency, TF over GST control); with ELK1 it was 1.49 fold enrichment (6-mer frequency, TF over GST control); in the assay with GABPA, 1.33 fold enrichment (6-mer frequency, TF over GST control); with ERG, 1.33 fold enrichment (6-mer frequency, TF over GST control); with ELF1, 1.4 fold enrichment (6-mer frequency, TF over GST control); with EHF it was 1.33 fold enrichment (6-mer frequency, TF over GST control). The binding signal in the assay with SPI1 was 1.36 fold enrichment (6-mer frequency, TF over GST control); with SPIB, 1.25 fold enrichment (6-mer frequency, TF over GST control); with ELK3, 1.65 fold enrichment (6-mer frequency, TF over GST control).
